Measured values taken from the supplement of paper PMC11732987, “Enantioselective OTUD7B fragment discovery through chemoproteomics screening and high-throughput optimisation” (Communications Chemistry, 2025).

Assays:
Experiment in all cases: log2 ratio of Biotin-Ahx-Ub-VS probe labelling (fragment/DMSO); higher = less target engagement (more negative = stronger competition), active = hit call of the paper (q ≤ 0.05, log2 ratio ≤ -1)
Settings in all cases: compound concentration: 200 uM; treatment time: 3 h
USP19 = molecular target: T1, USP19 (UniProt O94966)
T1 sequence (whole entry): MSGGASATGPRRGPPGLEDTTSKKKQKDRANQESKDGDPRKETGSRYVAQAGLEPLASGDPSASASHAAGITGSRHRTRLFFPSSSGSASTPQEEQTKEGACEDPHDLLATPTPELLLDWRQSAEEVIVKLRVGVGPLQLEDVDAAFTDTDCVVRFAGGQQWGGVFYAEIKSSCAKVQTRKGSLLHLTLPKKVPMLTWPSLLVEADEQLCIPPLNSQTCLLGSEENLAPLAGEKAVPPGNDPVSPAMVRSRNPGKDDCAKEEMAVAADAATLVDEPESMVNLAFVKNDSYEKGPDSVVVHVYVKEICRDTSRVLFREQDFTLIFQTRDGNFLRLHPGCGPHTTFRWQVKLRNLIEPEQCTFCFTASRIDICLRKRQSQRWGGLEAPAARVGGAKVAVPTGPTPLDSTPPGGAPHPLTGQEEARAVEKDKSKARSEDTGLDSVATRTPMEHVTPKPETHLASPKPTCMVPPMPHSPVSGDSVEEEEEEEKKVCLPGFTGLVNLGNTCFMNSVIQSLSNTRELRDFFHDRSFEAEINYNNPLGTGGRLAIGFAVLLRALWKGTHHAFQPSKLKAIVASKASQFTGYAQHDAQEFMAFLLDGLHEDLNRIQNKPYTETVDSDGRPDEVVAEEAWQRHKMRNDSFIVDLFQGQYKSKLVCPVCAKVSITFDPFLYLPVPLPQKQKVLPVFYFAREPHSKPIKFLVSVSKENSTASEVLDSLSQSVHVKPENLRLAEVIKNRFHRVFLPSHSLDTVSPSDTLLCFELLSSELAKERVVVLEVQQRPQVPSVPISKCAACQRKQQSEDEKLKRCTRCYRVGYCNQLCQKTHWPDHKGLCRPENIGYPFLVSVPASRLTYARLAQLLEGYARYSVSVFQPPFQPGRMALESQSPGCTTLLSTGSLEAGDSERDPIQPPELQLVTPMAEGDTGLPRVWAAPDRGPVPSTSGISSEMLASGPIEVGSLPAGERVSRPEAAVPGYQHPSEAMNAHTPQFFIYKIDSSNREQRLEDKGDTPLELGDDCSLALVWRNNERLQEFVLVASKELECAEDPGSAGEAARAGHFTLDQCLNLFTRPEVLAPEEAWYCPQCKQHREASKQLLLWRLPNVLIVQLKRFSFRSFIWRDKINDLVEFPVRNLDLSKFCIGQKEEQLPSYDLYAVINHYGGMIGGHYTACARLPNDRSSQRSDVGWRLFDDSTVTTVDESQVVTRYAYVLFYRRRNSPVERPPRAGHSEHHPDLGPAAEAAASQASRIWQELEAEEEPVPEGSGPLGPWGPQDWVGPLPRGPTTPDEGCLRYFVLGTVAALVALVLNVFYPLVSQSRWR
How it was run: (§1)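 Each value is an average log2 ratio of fragment to vehicle, tested by unpaired t-test. The underlying Spectronaut label-free quantities were global-median-normalised, and only proteins with ≥2 unique peptides were included. Triplicate HEK293T lysate samples (495 µg) were exposed to fragment at 200 µM or vehicle for 3 h, then to Biotin-Ahx-Ub-VS at 0.5 µM final for 1 h, before NeutrAvidin enrichment of labelled DUBs, LysC and trypsin digestion, and diaPASEF LC-MS/MS.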

USP22 = molecular target: T2, USP22 (UniProt Q9UPT9)
T2 sequence (whole entry): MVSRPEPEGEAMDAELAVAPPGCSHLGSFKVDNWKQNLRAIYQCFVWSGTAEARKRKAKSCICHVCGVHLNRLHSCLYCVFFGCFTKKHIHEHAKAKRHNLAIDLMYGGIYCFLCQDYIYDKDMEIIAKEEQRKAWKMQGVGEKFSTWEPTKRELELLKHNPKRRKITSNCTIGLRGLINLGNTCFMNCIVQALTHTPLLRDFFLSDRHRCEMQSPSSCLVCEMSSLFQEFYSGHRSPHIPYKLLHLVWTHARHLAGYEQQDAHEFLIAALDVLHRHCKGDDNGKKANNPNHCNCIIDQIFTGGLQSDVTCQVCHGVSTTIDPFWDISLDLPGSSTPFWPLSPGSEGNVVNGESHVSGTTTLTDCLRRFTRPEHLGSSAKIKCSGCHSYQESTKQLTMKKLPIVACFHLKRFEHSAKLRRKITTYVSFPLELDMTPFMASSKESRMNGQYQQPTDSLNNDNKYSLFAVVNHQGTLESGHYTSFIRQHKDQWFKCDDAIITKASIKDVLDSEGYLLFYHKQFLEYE
How it was run: as §1

USP24 = USP24 (UniProt Q9UPU5)
How it was run: as §1

USP25 = molecular target: T3, USP25 (UniProt Q9UHP3)
T3 sequence (whole entry): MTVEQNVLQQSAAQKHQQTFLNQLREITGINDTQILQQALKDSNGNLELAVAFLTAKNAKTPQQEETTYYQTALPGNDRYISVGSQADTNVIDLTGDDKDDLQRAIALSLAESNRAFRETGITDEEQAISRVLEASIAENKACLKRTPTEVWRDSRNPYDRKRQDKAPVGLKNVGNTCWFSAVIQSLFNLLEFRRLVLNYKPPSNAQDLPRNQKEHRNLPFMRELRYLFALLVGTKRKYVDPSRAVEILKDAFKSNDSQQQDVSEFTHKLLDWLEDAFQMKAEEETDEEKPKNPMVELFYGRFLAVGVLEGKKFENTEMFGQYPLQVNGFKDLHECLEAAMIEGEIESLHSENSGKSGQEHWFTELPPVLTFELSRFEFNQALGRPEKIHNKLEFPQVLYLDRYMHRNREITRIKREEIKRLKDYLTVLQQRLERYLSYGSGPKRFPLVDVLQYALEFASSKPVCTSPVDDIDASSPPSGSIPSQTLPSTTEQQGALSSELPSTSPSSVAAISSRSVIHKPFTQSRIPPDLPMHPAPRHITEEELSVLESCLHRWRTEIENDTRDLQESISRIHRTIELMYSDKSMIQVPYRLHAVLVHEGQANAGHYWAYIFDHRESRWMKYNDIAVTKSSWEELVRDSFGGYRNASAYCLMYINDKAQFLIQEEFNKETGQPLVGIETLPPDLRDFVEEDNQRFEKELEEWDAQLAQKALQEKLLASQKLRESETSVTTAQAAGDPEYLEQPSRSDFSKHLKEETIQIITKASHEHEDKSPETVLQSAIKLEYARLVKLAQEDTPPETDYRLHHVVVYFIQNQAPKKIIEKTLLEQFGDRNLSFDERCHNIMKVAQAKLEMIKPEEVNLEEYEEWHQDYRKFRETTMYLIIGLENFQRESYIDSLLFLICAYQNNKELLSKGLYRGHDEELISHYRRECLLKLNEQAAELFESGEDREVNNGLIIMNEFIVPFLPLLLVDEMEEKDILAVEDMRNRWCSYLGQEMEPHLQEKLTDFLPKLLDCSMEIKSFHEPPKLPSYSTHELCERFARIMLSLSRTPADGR
How it was run: as §1

USP28 = molecular target: T4, USP28 (UniProt Q96RU2)
T4 sequence (whole entry): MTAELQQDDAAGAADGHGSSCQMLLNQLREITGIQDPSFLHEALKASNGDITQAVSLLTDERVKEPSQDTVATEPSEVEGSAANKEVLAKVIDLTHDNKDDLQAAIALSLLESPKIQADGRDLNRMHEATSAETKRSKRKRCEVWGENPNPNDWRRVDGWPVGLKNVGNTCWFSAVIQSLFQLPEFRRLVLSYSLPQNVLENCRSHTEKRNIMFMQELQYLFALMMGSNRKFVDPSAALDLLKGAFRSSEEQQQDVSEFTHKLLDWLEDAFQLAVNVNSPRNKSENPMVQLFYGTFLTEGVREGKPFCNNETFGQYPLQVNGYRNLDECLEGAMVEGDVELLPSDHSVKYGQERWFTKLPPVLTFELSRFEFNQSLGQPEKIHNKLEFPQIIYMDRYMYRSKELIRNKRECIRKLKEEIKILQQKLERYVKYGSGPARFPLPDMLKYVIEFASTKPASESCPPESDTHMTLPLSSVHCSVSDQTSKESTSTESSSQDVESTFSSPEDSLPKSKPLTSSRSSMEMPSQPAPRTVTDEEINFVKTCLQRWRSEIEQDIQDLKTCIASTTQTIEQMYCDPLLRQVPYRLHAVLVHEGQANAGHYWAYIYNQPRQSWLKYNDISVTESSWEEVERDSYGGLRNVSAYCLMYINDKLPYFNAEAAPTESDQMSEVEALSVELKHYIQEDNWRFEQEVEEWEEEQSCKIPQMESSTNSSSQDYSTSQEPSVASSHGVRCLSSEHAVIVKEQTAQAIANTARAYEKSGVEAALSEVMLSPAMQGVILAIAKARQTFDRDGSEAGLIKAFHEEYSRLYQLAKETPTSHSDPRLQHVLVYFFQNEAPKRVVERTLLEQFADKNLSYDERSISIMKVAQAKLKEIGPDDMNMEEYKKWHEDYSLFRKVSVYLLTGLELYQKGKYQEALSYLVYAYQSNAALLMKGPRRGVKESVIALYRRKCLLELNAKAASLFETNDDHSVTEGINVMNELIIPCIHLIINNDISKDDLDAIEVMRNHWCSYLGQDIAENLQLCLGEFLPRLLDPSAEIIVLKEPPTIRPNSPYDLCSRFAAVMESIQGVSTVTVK
How it was run: as §1

Measured: log2 ratio of Biotin-Ahx-Ub-VS probe labelling

Sequence of USP24 (Q9UPU5 whole entry): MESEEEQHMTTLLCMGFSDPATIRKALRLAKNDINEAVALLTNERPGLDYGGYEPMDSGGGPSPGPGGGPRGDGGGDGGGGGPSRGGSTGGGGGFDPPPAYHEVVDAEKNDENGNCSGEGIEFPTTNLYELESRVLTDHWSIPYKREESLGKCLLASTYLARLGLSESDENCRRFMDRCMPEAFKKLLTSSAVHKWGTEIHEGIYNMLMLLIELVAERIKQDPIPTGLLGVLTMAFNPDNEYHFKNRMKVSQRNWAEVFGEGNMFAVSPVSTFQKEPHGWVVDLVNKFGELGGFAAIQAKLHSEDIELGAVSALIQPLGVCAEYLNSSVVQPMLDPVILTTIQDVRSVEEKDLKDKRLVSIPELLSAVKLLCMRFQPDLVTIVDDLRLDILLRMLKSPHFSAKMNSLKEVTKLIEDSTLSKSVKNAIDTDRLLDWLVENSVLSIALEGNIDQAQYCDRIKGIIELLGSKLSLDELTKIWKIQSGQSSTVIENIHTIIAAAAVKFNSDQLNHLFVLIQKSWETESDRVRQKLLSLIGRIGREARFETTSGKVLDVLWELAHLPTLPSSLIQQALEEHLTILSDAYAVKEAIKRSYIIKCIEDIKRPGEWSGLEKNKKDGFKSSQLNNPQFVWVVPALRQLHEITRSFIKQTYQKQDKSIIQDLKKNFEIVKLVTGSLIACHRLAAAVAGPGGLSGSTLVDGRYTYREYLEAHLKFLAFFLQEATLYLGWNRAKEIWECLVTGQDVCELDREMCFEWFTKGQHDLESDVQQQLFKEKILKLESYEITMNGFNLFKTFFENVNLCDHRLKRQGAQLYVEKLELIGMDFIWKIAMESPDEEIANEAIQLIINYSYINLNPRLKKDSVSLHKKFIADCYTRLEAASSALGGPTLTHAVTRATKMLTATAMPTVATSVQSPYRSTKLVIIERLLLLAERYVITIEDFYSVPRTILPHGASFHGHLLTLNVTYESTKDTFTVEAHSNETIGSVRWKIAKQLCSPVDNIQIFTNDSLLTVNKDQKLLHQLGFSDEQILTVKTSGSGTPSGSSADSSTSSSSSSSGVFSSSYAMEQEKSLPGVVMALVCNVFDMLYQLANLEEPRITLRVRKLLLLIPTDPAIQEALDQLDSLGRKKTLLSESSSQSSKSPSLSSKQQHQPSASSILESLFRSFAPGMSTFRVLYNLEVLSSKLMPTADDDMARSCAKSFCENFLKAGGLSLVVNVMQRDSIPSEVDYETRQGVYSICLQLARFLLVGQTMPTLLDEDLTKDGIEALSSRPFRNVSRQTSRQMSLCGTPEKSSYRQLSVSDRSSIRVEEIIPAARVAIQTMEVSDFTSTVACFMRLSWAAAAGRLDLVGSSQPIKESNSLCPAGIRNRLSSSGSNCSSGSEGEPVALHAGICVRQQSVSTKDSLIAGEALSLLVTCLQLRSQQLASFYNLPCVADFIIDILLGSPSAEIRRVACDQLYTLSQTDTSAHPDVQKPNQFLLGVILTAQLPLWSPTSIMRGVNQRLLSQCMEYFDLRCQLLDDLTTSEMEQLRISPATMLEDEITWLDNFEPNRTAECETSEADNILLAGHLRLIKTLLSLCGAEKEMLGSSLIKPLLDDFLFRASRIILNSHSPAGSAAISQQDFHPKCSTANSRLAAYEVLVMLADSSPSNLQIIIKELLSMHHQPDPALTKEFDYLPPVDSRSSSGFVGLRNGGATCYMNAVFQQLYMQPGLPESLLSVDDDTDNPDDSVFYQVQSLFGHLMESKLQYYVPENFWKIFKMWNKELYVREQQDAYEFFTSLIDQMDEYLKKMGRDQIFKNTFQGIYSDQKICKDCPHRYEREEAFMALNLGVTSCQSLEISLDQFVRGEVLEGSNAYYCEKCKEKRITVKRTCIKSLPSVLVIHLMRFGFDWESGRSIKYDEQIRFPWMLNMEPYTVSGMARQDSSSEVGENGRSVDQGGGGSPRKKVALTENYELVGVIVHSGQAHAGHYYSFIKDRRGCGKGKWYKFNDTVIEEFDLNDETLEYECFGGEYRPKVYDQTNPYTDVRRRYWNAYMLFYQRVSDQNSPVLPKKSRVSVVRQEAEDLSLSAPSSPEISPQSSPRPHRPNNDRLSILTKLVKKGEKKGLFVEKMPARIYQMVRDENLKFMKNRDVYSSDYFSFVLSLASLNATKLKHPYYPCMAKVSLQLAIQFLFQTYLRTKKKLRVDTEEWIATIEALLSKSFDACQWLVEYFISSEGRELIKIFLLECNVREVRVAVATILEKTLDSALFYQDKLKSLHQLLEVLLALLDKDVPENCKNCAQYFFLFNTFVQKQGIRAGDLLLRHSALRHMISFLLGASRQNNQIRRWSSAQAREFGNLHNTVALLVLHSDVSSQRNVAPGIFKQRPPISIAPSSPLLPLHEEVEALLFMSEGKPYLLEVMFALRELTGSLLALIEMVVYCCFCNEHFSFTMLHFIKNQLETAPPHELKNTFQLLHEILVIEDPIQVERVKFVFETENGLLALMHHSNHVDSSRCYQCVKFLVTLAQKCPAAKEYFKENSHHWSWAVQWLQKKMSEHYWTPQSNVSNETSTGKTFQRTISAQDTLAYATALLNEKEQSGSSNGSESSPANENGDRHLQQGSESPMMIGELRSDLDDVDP

Cc1ccc(CN(CCO)C(=O)CCl)cc1
inactive: USP19 -0.37 | USP22 -0.0829 | USP24 -0.445 | USP25 -0.431 | USP28 -0.569
